# Article PMC7819943, “Rice protein-binding microarrays: a tool to detect cis-acting elements near promoter regions in rice”
# The full ranking holds about 39,000 sequences; the median of “fluorescence intensity (a.u.)” is about 4,300, and the highest 2% start at about 39,000. The entries come from a sample that favours the highest values as a whole.
# Target: T1, OsSMF1 (Oryza sativa, UniProt Q6ZLB0 1-436)
# T1 sequence: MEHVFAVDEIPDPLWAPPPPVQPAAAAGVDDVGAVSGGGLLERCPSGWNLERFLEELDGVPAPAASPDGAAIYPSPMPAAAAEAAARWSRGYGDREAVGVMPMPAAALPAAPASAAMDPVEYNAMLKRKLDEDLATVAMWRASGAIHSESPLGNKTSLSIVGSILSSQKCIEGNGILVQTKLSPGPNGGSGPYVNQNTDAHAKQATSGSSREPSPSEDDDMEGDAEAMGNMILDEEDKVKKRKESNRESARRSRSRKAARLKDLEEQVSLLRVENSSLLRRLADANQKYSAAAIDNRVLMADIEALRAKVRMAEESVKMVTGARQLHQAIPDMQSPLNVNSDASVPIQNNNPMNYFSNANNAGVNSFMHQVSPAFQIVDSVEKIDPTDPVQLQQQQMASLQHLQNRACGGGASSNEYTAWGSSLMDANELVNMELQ
# Assay: protein-binding microarray (RPBM); PBS, 2% BSA, 51.3 ng/ul salmon testes DNA, 50 uM zinc acetate, 200 nM TF, 25 C, 1 h; high values mean tight binding
# Conditions: protein: recombinant; tags: N-terminal polyhistidine and DsRed monomer fusion (pET32a); chain copies: 2; label: CyDye5-dUTP incorporated in the synthesized complementary strand; 3' TTTTT single-stranded linker to array surface; dsDNA, one strand shown
# Outline: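 The binding signal is fluorescence intensity per feature, in arbitrary units, read on an Axon 4000B scanner. Polyhistidine- and DsRed-tagged transcription factors (N-terminal fusions) from E. coli BL21-CodonPlus were purified on Ni–NTA and applied at 200 nM for 1 h at 25 °C to a double-stranded, BSA-blocked custom Agilent array in buffer with 50 µM zinc acetate.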
row,Sequence,binding signal
1,TTGAATGGTGATGTAACTTGCATGGTTCTACACTTGATGACGGAGTCACCTAGTGCAG,3610 fluorescence intensity (a.u.)
2,CCCACATCGCTCCGCGTCATTAGATTTAGCACTTTATCTTCGGAGTCACCTAGTGCAG,5240 fluorescence intensity (a.u.)
3,TAGCAGGTTTCCTGCCAACTTGGCACACTTGCTTCGTGGTCGGAGTCACCTAGTGCAG,3620 fluorescence intensity (a.u.)
4,CGAGAGCGAACGGCCGTCTGCCACGTCACTTTCGCCACCCCGGAGTCACCTAGTGCAG,41900 fluorescence intensity (a.u.)
5,ACGGACGGGCGTCGGCGCGGGCGATGACGGACTGACGACGCGGAGTCACCTAGTGCAG,3490 fluorescence intensity (a.u.)
6,CATGGATAGGATAATCGTAACAATTATCTAGACAGTGATGCGGAGTCACCTAGTGCAG,3140 fluorescence intensity (a.u.)
7,CTTATCTACTTGATATTTGCATATGTATACAGTTTTACTGCGGAGTCACCTAGTGCAG,3220 fluorescence intensity (a.u.)
8,GCCAATGCCATGTCCTCTGCGGCCTGCTTGCTGGTGAACTCGGAGTCACCTAGTGCAG,46600 fluorescence intensity (a.u.)
9,GAAATGCCAAGTGTGAGAAGATGACGCACCCAAATGCAACCGGAGTCACCTAGTGCAG,5640 fluorescence intensity (a.u.)
10,CTTCAGGGTCTAGTCTTTTCAAACCATCGGAGTTATCGTCCGGAGTCACCTAGTGCAG,3530 fluorescence intensity (a.u.)
11,TATTTGGTTTTGTAGGGGTTGGTTTGGGAAAATTGGAAAGCGGAGTCACCTAGTGCAG,4240 fluorescence intensity (a.u.)
12,GATCAACCTTATTTCTGCAAGCAAATCAAAGAAACAAGCACGGAGTCACCTAGTGCAG,41700 fluorescence intensity (a.u.)
13,GTAAACGCATGCCTTTTCGCAAATTTGTAAAACGAAACGACGGAGTCACCTAGTGCAG,31500 fluorescence intensity (a.u.)
14,CGGAAAAGAAAGCCATGGAAGAAATGACGCAAGCAGCGGACGGAGTCACCTAGTGCAG,4230 fluorescence intensity (a.u.)
15,GAACATATCACATGCTCATATCAAAATTTATAATATTAAACGGAGTCACCTAGTGCAG,35200 fluorescence intensity (a.u.)
16,GTTGCCTTCGTGTCCAGTGGATAGATAAGGATAGGATTTTCGGAGTCACCTAGTGCAG,65500 fluorescence intensity (a.u.)
17,CTCAGTATATATGTTTTGAATTCATTATGACATCTTTACACGGAGTCACCTAGTGCAG,3360 fluorescence intensity (a.u.)
18,GCTGCTCTCTCTCTCTCTCTCTCCCATCTCGTCCTCGCTTCGGAGTCACCTAGTGCAG,19400 fluorescence intensity (a.u.)
19,TTATTAAGCCTAATTAATCCATCATTAGTAAATATTTACTCGGAGTCACCTAGTGCAG,3780 fluorescence intensity (a.u.)

row,Sequence,binding signal
1,ACTGGAGCTAACCGCTGACGTGGCATTCCACGTAGGCAACCGGAGTCACCTAGTGCAG,42500 fluorescence intensity (a.u.)
2,TTTAATTGTTCTGCGATTACGGTAGAAATAGATCGGGCTTCGGAGTCACCTAGTGCAG,3210 fluorescence intensity (a.u.)
3,GCCACCGCTGCATCATCCCGCCTGTCTGCCTGCGCGCGCCCGGAGTCACCTAGTGCAG,3430 fluorescence intensity (a.u.)
4,GGGCGTTGCGGCCGTCACACGTGGTATGGGAGGGCGCCGCCGGAGTCACCTAGTGCAG,5820 fluorescence intensity (a.u.)
5,TGATTGTGACACTAGCACGACGCACTTTCCTCTATATACACGGAGTCACCTAGTGCAG,3630 fluorescence intensity (a.u.)
6,ATGGACTGTTTTGTCAACTAAGTAATGCATGACACGTGGACGGAGTCACCTAGTGCAG,14500 fluorescence intensity (a.u.)
7,AGAATCGCTTATATTATGGGACGGACGTAACATATAGAAGCGGAGTCACCTAGTGCAG,41100 fluorescence intensity (a.u.)
8,ATTCGTTATACTAGGTGACATCTCATCTAATATTTGTTTACGGAGTCACCTAGTGCAG,4270 fluorescence intensity (a.u.)
9,AAATAATGTGGCCGGACGGGCGGTAGGGTCCTGGCAGCAGCGGAGTCACCTAGTGCAG,28000 fluorescence intensity (a.u.)
10,AATCGATTCGAAATCCACACCGCTACTACGGCTAATTACGCGGAGTCACCTAGTGCAG,3870 fluorescence intensity (a.u.)
11,CTCCAGCATCGCCACCGGGTCCCCGTACGGGTTCTTCGGGCGGAGTCACCTAGTGCAG,3620 fluorescence intensity (a.u.)
12,TACCGTCCCTCAACTTTATGTCGAGTCTATATGACATACCCGGAGTCACCTAGTGCAG,4220 fluorescence intensity (a.u.)
13,AAAAGATTCGTCTCGCAATTTACACGTAACCTGTGTAATTCGGAGTCACCTAGTGCAG,7350 fluorescence intensity (a.u.)
14,CCTTAAATTTTCCTAAATCCTTACCTACCGTCATTCTCTCCGGAGTCACCTAGTGCAG,47400 fluorescence intensity (a.u.)
15,CTCCTCCCATGCGCCGCCACGTAGGATCGCGCGATCAGATCGGAGTCACCTAGTGCAG,10300 fluorescence intensity (a.u.)
16,GGTTTTAACCCCGATTTCGTTCGACGTGGCGGCTGAGTCACGGAGTCACCTAGTGCAG,10800 fluorescence intensity (a.u.)
17,CGCGCGAGTGCTAGGAAGCTGAGTCACGCCCGCCCTCCTCCGGAGTCACCTAGTGCAG,10700 fluorescence intensity (a.u.)
18,CGGACTGAGCTGCCTCGCCCGCCTCCGAGCAGTTGGGGAACGGAGTCACCTAGTGCAG,40900 fluorescence intensity (a.u.)
19,TCACCACCTCACTCCACTAACCAGAGAGAGAACGCAGCTACGGAGTCACCTAGTGCAG,21000 fluorescence intensity (a.u.)

row,Sequence,binding signal
1,GCGCGCCACGCCACGCCACGCGCCCACGCCTCGCCTCGCCCGGAGTCACCTAGTGCAG,10000 fluorescence intensity (a.u.)
2,CGCCGCGAAGGCGCGAAGCCCCGTCACCGCGCGCGCGCGCCGGAGTCACCTAGTGCAG,5540 fluorescence intensity (a.u.)
3,TCTACTGCAATTAGTTGATTCAGCTAGTAGCAAACATAATCGGAGTCACCTAGTGCAG,54800 fluorescence intensity (a.u.)
4,CGTCTCGCCGGAGCGTTGACGAGGACCTCTCTACTCTTCACGGAGTCACCTAGTGCAG,3680 fluorescence intensity (a.u.)
5,GCTGGTAAAGCGGTGCGCCGGTGCCGCCACGTCCTCGCACCGGAGTCACCTAGTGCAG,15100 fluorescence intensity (a.u.)
6,CTTCCATATATCCTTGTCACAAGCTAGCTCACAAAACTTCCGGAGTCACCTAGTGCAG,4680 fluorescence intensity (a.u.)
7,TTTGAATCAAAGGAATGGATCTTATGGAATCCTATAAAATCGGAGTCACCTAGTGCAG,40400 fluorescence intensity (a.u.)
8,AGATCACACACAACACGCACATCACGAACCGGACCAAACCCGGAGTCACCTAGTGCAG,3660 fluorescence intensity (a.u.)
9,TTCGTCATAGTGTGGAACGACACATCATGAAGATTAGAGACGGAGTCACCTAGTGCAG,3630 fluorescence intensity (a.u.)
10,GGCCATGTTGAATGACGCGTTGCTCTCCCTACTCTACGGACGGAGTCACCTAGTGCAG,49100 fluorescence intensity (a.u.)
11,TTCGGCGCAAATTTCTAATCATGATGTAATATAATTAGCTCGGAGTCACCTAGTGCAG,3270 fluorescence intensity (a.u.)
12,TAGTACCAAAGTATTTGTGTGTCACTATGATGTCCTGCCTCGGAGTCACCTAGTGCAG,6010 fluorescence intensity (a.u.)
13,GATGGTAGGTATGCATATGACGCATATCCTACCTGACGGACGGAGTCACCTAGTGCAG,3450 fluorescence intensity (a.u.)
14,TGAGCTGCTTTTACACGTTGCTTTATTGACACTTGTTCACCGGAGTCACCTAGTGCAG,45500 fluorescence intensity (a.u.)
15,TTGATAATTACTCTTACGTCCCTCACCCTATGCTCCTGTGCGGAGTCACCTAGTGCAG,3440 fluorescence intensity (a.u.)
16,TGAATCTATACACTCTTCTATTCAGATTCGTTGTACTATGCGGAGTCACCTAGTGCAG,3870 fluorescence intensity (a.u.)
17,ACTCTGCCGGCAGGCGTACGTGTGTCCCGGCATTTGGTCGCGGAGTCACCTAGTGCAG,4500 fluorescence intensity (a.u.)
18,CATATATGCCCATCACCCCAATAAGAGTTCCGAATTAGATCGGAGTCACCTAGTGCAG,3560 fluorescence intensity (a.u.)
